Screening data deposited in PubChem BioAssay by several laboratories.
An excerpt weighted towards active compounds, which were near 5.9% of everything screened.
PRMT1 FP inh = PRMT1 (human) inhibition, primary screen; Q99873; recombinant PRMT1, activity-based probe fluorescence polarization; inhibition, % at 2.79 µM; 370,000 tested, 1.3% active;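 active means inhibition above about 21% made by adding two undisclosed values, limit read from the data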
Target sequence (Q99873 whole entry, looked up): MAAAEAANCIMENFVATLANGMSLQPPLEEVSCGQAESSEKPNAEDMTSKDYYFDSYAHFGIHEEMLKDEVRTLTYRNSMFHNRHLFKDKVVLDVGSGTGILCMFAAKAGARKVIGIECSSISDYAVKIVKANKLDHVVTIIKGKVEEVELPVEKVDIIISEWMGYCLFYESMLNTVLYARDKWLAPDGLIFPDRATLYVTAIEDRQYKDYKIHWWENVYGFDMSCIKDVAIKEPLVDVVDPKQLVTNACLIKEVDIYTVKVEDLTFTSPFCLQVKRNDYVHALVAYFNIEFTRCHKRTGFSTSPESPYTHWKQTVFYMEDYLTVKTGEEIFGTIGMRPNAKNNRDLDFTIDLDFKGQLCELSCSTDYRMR
Rtt109 Vps75 = inhibitors of Candida albicans Rtt109/Vps75 histone acetyltransferase | Q5AAJ8 | purified Rtt109/Vps75, ThioGlo CoA-SH fluorescence, 4 h | inhibition, % at 34.9 µM | 330,000 tested, 0.16% active | AID 540336;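 active means inhibition of at least 50% in every replicate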
ABHD5 PLIN5 PPI = blocks binding of human ABHD5 to perilipin-5 | Split G. princeps luciferase complementation, luminescence, 4 h | inhibition, % at 4 µM | 360,000 tested, 0.78% active;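 active means inhibition above the mean inhibition across every tested compound plus 3 SD, cut at about 22% in these data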;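 further: 0% = DMSO only wells and the 100% control is not disclosed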
rCAG RNA binder = binds r(CAG) RNA repeats; r(CAG) RNA repeat, TO-PRO-1 dye displacement fluorescence; inhibition, % at 3 µM; 370,000 tested, 1.3% active;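 active means inhibition above the plate cutoff, the mean of all test compounds on that plate plus 3 SD, cut at about 35% in these data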;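 further: 0% = DMSO alone and 100% = 100 µM mitoxantrone as full dye displacement; higher means more dye released from RNA so lower well fluorescence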
LANA-H2B inh = blocks KSHV LANA binding to histone H2A/H2B | inhibition, % (test concentration not listed) | cell-free LANA-H2A/H2B peptide, fluorescence polarization | 320,000 tested, 0.6% active | AID 2629 | Q9QR71; in the data active means inhibition mostly above about 10%, no sharp cut-off; inactive means mostly below about 6.7%
ALR H2O2 inh = inhibitors of human sulfhydryl oxidase ALR | P55789 | purified ALR, DTT oxidation, H2O2 HRP-luminol luminescence | inhibition, % (test concentration not listed) | 290,000 tested, 3.8% active;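 active means mean replicate inhibition above about 79%, with every replicate also reaching it, limit read from the data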
The depositor's hits bear a star; . = no result shown.

SMILES	PRMT1 FP inh	Rtt109 Vps75	ABHD5 PLIN5 PPI	rCAG RNA binder	LANA-H2B inh	ALR H2O2 inh
Cc1ccccc1-c1nc(CN2CCC(C(=O)N3CCN(c4ccccn4)CC3)CC2)c(C)o1	-6	9	1	-6	2	-12
O=C(CSc1ccc2ccccc2c1)N1CCN(c2ccc(O)cc2)CC1	3	-2	4	0	0	98*
C=C(C)[C@@H]1CC2=C(OC)C(CC=C(C)C)(CC=C(C)C)C(=O)C(C(=O)c3ccccc3)=C2O1	2	.	.	10	.	.
COc1cc2c(cc1NC(=O)CSc1nnc(-c3ccccn3)n1-c1ccccc1)oc1ccccc12	0	.	.	10	.	.
S=c1nc[nH]c2c1cnn2-c1ccccc1	0	4	6	1	-4	25
COC(=O)C1=C(O)/C(=C\c2ccc(O)c(OC)c2)N=C1C	1	18	0	-9	1	99*
Cc1cc(NC(=O)CSc2nc3c(cc2C#N)CCC3)no1	-1	-5	8	2	3	.
CCn1c(SCC(=O)N/N=C/c2cc(OC)c(OC)c(OC)c2)nc2ccccc21	-1	1	2	2	-1	4
O=C(Nc1cccc(-c2nc3cccnc3s2)c1)c1cccnc1Cl	3	60*	4	0	-6	-2
CCOC(=O)/C=C/C(=O)Nc1cc(S(=O)(=O)Nc2ccc(OC)cc2)ccc1N1CCOCC1	3	19	22*	4	.	.
Cc1cnc2ccc(F)cc2c1	-4	.	-3	2	.	.
Cc1nn2c(NCCCN(C)C)c3c(nc2c1-c1ccccc1)CCC3	-2	-9	9	0	-1	88*
COc1cc2c(cc1OC)C(c1ccc3c(c1)OCO3)C1=C(CC(C)(C)CC1=O)N2 (stereo not given)	0	6	-7	-6	-2	98*
CCCCCCN1C[C@@H](n2cc(C3CC3)nn2)[C@H](O)C[C@@H]1c1ccc(OC)cc1	-1	.	-12	0	.	.
COc1cc(C(NC(=O)C(F)(F)F)C2CCCC=C2c2ccccc2)cc(OC)c1OC (stereo not given)	2	.	.	4	.	.
Cn1c(SCC(=O)Nc2ccc(C(N)=O)cc2)nc2c(c1=O)SCC2	12	7	1	3	-11	99*
CCNC(=O)c1sc(=S)n(-c2ccc(C)cc2)c1N	2	7	3	9	-1	25
CCn1cc(/C=C/C(=O)Nc2ccn(Cc3c(F)c(F)cc(F)c3F)n2)cn1	22*	-1	-16	6	-2	.
